In the supplement of paper PMC10515830:
Counter-ions that a name gives are not always drawn.

Assays:
Conditions in all cases: 10 µM; exposure time 6 h
[1] = system: Danio rerio larvae (5 dpf); test: difference in excitability vs DMSO (percentage points); higher = more excitable than DMSO
How it was run: (§1)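 Wild-type zebrafish larvae at 5 dpf were kept in 96-well plates and exposed for 6 h to 100 µL egg water holding library compound at a final concentration of 10 µM. From 3 h into exposure, the plates were held at 28.5 ℃ and photographed every 6 s through a 3-h programme of moving lines and 100 ms, 400Hz tones. Each behaviour was scored by Z-LaP Tracker, a DeepLabCut model, and averaged over 48 larvae per compound. Every value gives the compound mean minus the vehicle control mean, in percentage points.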

[2] = system: Danio rerio larvae (5 dpf); test: difference in startle response vs DMSO (percentage points); higher = stronger startle than DMSO
How it was run: as §1

[3] = system: Danio rerio larvae (5 dpf); test: difference in activity during first hour vs DMSO (percentage points); higher = more activity than DMSO
How it was run: as §1

[4] = system: Danio rerio larvae (5 dpf); test: difference in habituation to acoustic stimuli vs DMSO (percentage points); higher = more habituation than DMSO
How it was run: as §1

[5] = system: Danio rerio larvae (5 dpf); test: difference in combined optomotor response to red, green and blue moving lines vs DMSO (percentage points); higher = stronger optomotor response than DMSO
How it was run: as §1

SMILES	difference in excitability [1]	difference in startle response [2]	difference in activity during first hour [3]	difference in habituation to acoustic stimuli [4]	difference [5]
CN(C)CCc1c[nH]c2ccc(Cn3cncn3)cc12 [Rizatriptan (benzoate salt)]	9.6	-1.93	6.28	2.81	7.91
Nc1nc2[nH]cc(CCc3ccc(C(=O)N[C@@H](CCC(=O)O)C(=O)O)cc3)c2c(=O)[nH]1 [Pemetrexed (sodium salt hydrate)]	7.7	-0.109	-1.67	4.63	5.29
COC(=O)N[C@H](C(=O)N1CCC[C@H]1c1nc(-c2ccc3c(c2)O[C@@H](c2ccccc2)n2c-3cc3cc(-c4c[nH]c([C@@H]5CCCN5C(=O)[C@@H](NC(=O)OC)C(C)C)n4)ccc32)c[nH]1)C(C)C [Elbasvir]	9.31	-11.8	0.959	5.9	1.3
CO/N=C(\C(=O)N[C@@H]1C(=O)N2C(C(=O)O)=C(CSc3nc(=O)c(O)nn3C)CS[C@H]12)c1csc(N)n1 [Ceftriaxone (sodium salt hydrate)]	3.71	4.15	12	-2.08	8.58
N#C[C@@H]1C[C@@H]2C[C@@H]2N1C(=O)[C@@H](N)C12CC3CC(CC(O)(C3)C1)C2 [Saxagliptin (hydrochloride)]	4.61	-1.75	11.5	5.75	2.16
CCc1nc(N)nc(N)c1-c1ccc(Cl)cc1 [Pyrimethamine]	12.2	1.26	9.34	-3.84	5.09
COc1ccc2cc(C(C)C(=O)O)ccc2c1 (single isomer, unassigned; (+)) [(+)-Naproxen]	3.24	2.79	-2.88	2.25	-3.32
CN(C)CCCC1(c2ccc(F)cc2)OCc2cc(C#N)ccc21 (stereo not given) [Citalopram (hydrobromide)]	8.67	-1.92	-12.8	-3.86	-4.06
CCc1c(Cl)c(O)c(Cl)c(O)c1C(=O)O[C@H]1[C@H](O)[C@H](OC)[C@H](OCC2=CC=CC[C@H](O)C(C)=C[C@H](CC)[C@@H](O[C@@H]3OC(C)(C)C(OC(=O)C(C)C)[C@H](O)[C@@H]3O)C(C)=CC(C)=CC[C@@H]([C@@H](C)O)OC2=O)O[C@@H]1C (stereo not given in full) [Fidaxomycin]	1.12	8.11	12.6	4.21	4.75
NCCC(O)(P(=O)(O)O)P(=O)(O)O [Pamidronate (sodium salt)]	9.47	4.04	-2.6	-0.604	2.29
CN(C)CCC=C1c2ccccc2COc2ccccc21 [Doxepin (hydrochloride)]	9.9	-1.02	0.133	2.48	4.43
CC(=O)OC[C@H]1O[C@@H]([S-])[C@H](OC(C)=O)[C@@H](OC(C)=O)[C@@H]1OC(C)=O.CCP(CC)CC.[Au+] [Auranofin]	6.43	-4.17	11	2.14	-5.02
Nc1cc(N2CCCCC2)nc(N)[n+]1[O-] [Minoxidil]	2.04	3.09	-1.78	-5.41	-0.063
CCCN[C@H]1CCc2nc(N)sc2C1 [(S)-Pramipexole (hydrochloride)]	6.47	-2.57	-10.9	5.7	0.342
CC1(C)O[C@@H]2C[C@H]3[C@@H]4CCC5=CC(=O)C=C[C@]5(C)[C@@]4(F)[C@@H](O)C[C@]3(C)[C@]2(C(=O)CO)O1 [Triamcinolone acetonide]	-3.81	-2.41	12.6	3.46	7.94
CC1(C)S[C@@H]2[C@H](NC(=O)COc3ccccc3)C(=O)N2[C@H]1C(=O)O [Penicillin V (potassium salt)]	-4.2	2.03	11	4.18	-1.93
CC(=O)O[C@H]1CC[C@@]2(C)C(=CC[C@@H]3[C@@H]2CC[C@]2(C)C(c4cccnc4)=CC[C@@H]32)C1 [Abiraterone Acetate]	9.1	-1.78	-2.76	-1.15	2.44
CC1=C(C(=O)O)N2C(=O)[C@@H](NC(=O)[C@H](N)c3ccccc3)[C@H]2SC1 [Cephalexin]	6.31	7.97	2.55	-0.572	3.98
C[C@H]1c2cccc(O)c2C(=O)C2=C(O)[C@]3(O)C(=O)C(C(N)=O)=C(O)[C@@H](N(C)C)[C@@H]3[C@@H](O)[C@@H]21 [Doxycycline (hyclate)]	12.8	3.11	5.72	7.01	-0.304
CC1(C)O[C@@H]2C[C@H]3[C@@H]4C[C@H](F)C5=CC(=O)CC[C@]5(C)[C@H]4[C@@H](O)C[C@]3(C)[C@]2(C(=O)CO)O1 [Flurandrenolide]	7.97	0.156	1.93	0.924	5.73
CC(C)c1nc(CN(C)C(=O)N[C@H](C(=O)N[C@@H](Cc2ccccc2)C[C@H](O)[C@H](Cc2ccccc2)NC(=O)OCc2cncs2)C(C)C)cs1 [Ritonavir]	-4.63	0.564	2.31	6.79	1.78
CC(C)NCC(O)COc1ccc(CCOCC2CC2)cc1 (stereo not given) [Betaxolol (hydrochloride)]	2.57	2.31	11.4	-2.52	6.22
CCc1nn(CCCN2CCN(c3cccc(Cl)c3)CC2)c(=O)n1CCOc1ccccc1 [Nefazodone (hydrochloride)]	9.32	-3.06	29.1	-9.41	-10.9
COC(=O)[C@H](c1ccccc1Cl)N1CCc2sccc2C1 (racemic) [(±)-Clopidogrel (hydrochloride)]	11.3	3.2	-4.36	-3.13	8.08

SMILES	difference in excitability [1]	difference in startle response [2]	difference in activity during first hour [3]	difference in habituation to acoustic stimuli [4]	difference [5]
CCc1cc2c(cc1N1CCC(N3CCOCC3)CC1)C(C)(C)c1[nH]c3cc(C#N)ccc3c1C2=O	-3.24	3.84	9.56	0.995	0.182
Nc1nc(Cl)nc2c1ncn2[C@@H]1O[C@H](CO)[C@@H](O)[C@@H]1F [Clofarabine]	-0.183	-0.201	0.725	2.7	1.77
O=C1CC2(CCCC2)CC(=O)N1CCCCN1CCN(c2ncccn2)CC1 [Buspirone (hydrochloride)]	24.5	1.48	-8.4	4.59	0.171
CC[C@H](C)C(=O)O[C@H]1C[C@@H](C)C=C2C=C[C@H](C)[C@H](CC[C@@H]3C[C@@H](O)CC(=O)O3)[C@H]21 [Lovastatin]	9.79	2.77	7.75	-0.0098	1.09
CC[C@@H]1C(=O)OC[C@@H]1Cc1cncn1C [(+)-Pilocarpine (hydrochloride)]	9.24	-3.79	-22.2	5.07	-5.32
COC(=O)[C@H]1[C@H]2C[C@@H]3c4[nH]c5cc(OC)ccc5c4CCN3C[C@H]2C[C@@H](OC(=O)c2cc(OC)c(OC)c(OC)c2)[C@@H]1OC [Reserpine]	24.6	-7.69	9.27	-7.61	-10.4
CCN(CC)CC#CCOC(=O)C(O)(c1ccccc1)C1CCCCC1 (stereo not given) [Oxybutynin (hydrochloride)]	-4.54	8.08	-11.4	-8.53	-10.5
Clc1ccc(CO/N=C(\Cn2ccnc2)c2ccc(Cl)cc2Cl)c(Cl)c1 [Oxiconazole (nitrate)]	5.37	-6.72	-22.9	-11	-17.3
NS(=O)(=O)c1cc(C2(O)NC(=O)c3ccccc32)ccc1Cl (stereo not given) [Chlorthalidone]	-10	0.0654	5.83	3.4	-3.83
COc1cccc(N2CCN(C3=Nc4c(F)cccc4[C@H](CC(=O)O)N3c3cc(C(F)(F)F)ccc3OC)CC2)c1 [Letermovir]	9.24	-3.2	13.2	-5.75	-3.3
Nc1ccc(C(=O)NCC(=O)O)cc1 [4-Aminohippuric Acid]	3.62	5.22	3.44	-0.693	7.16
CCOc1nc2cccc(C(=O)OC(C)OC(=O)OC3CCCCC3)c2n1Cc1ccc(-c2ccccc2-c2nn[nH]n2)cc1 (stereo not given) [Candesartan Cilexetil]	12.4	-6.23	-2.86	-2.83	-2.76
Cc1c(O)c(=O)ccn1C [Deferiprone]	4.23	-1.15	8.16	-1.01	10.8
CC(C)OC(=O)CCC/C=C\C[C@@H]1[C@@H](CC[C@@H](O)CCc2ccccc2)[C@H](O)C[C@@H]1O [Latanoprost]	1.84	-0.286	20.8	3.23	7.08
Cc1cc(C)cc(OCC2CNC(=O)O2)c1 (stereo not given) [Metaxalone]	8.24	-0.153	0.609	5.03	10.1
C#C[C@]1(O)CC[C@H]2[C@@H]3CCc4cc(OC)ccc4[C@H]3CC[C@@]21C [Mestranol]	23	-9.55	-22.7	1.6	-16.5
CN(Cc1cnc2nc(N)nc(N)c2n1)c1ccc(C(=O)N[C@@H](CCC(=O)O)C(=O)O)cc1 [Methotrexate (hydrate)]	9.03	7.54	-9.02	-0.271	3.11
COC(=O)/C=C/C(=O)OC [Dimethyl fumarate]	19.8	-1.87	20.1	-2.23	12
CCCCC[C@H](O)CC[C@@H]1[C@H]2Cc3cccc(OCC(=O)O)c3C[C@H]2C[C@H]1O [Treprostinil]	-4.04	-1.85	4.94	-2.5	-6.11
O=C(CCCN1CC=C(n2c(=O)[nH]c3ccccc32)CC1)c1ccc(F)cc1 [Droperidol]	29	-1.85	12.3	-7.94	-0.322
Cc1nnc(C(=O)NC(C)(C)c2nc(C(=O)NCc3ccc(F)cc3)c(O)c(=O)n2C)o1 [Raltegravir (potassium salt)]	-0.288	1.86	0.698	-5.1	5.8
COc1cc2c(cc1OC)[C@@H](Cc1cc(OC)c(OC)c(OC)c1)[N+](C)(CCCOC(=O)CC/C=C/CCC(=O)OCCC[N+]1(C)CCc3cc(OC)c(OC)cc3[C@H]1Cc1cc(OC)c(OC)c(OC)c1)CC2 (stereo not given in full) [Mivacurium (chloride)]	19.5	-7.63	-16.7	4.16	5.12
CC(C)C(=O)OCC(=O)[C@@]12O[C@H](C3CCCCC3)O[C@@H]1C[C@H]1[C@@H]3CCC4=CC(=O)C=C[C@]4(C)[C@H]3[C@@H](O)C[C@@]12C [Ciclesonide]	9.7	-3.59	-7.9	-5.49	9.17
